The list is not random: actives were taken first. Their share in the collection is about 6.1%.
D1 antag: human D1 dopamine receptor antagonism. 360,000 compounds, 3.2% hits. activity change, negative = inhibition, % at 10 µM. P21728. HEK293 TREx D1 cells, calcium flux, dopamine EC80; active compounds read low; in the data active = activity change below about -30%
Target sequence (P21728 whole entry, looked up): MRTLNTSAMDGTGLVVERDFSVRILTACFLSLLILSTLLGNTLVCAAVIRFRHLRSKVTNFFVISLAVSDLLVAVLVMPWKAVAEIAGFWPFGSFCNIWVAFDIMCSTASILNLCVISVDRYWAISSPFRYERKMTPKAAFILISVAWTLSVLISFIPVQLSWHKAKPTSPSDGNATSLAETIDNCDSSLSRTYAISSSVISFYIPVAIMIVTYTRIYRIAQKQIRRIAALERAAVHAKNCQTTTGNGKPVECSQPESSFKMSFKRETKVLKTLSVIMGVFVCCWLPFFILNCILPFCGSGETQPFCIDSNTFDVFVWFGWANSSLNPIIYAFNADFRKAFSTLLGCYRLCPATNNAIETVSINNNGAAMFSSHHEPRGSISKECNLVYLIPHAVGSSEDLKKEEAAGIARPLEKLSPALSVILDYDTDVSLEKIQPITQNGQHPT
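Tetracycline-induced HEK293 T-REx cells with force-coupled D1 receptor were loaded with a no-wash calcium dye. Compound was added after a 10 s baseline and read kinetically for 180 s; EC80 dopamine was then added and calcium flux followed another 180 s.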
D1 potentiator: potentiators of human D1 dopamine receptor. P21728. HEK293 TREx D1 cells, calcium flux, dopamine EC20 potentiation. potentiation, % at 10 µM. 360,000 compounds, 0.036% hits; in the data active = potentiation above about 30%
D3 ag: activates the human D3 dopamine receptor. D3R DiscoveRx beta-arrestin cells, luminescence, 90 min. max activation, %. 410,000 compounds, 0.58% hits. AID 652048; in the data active = max activation above about 30%
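Agonist-mode cell screen: cells plated at 1500/well and incubated overnight at 37 °C, then exposed to library compounds for 90 min at 37 °C. Detection reagent was added for 30–60 min at room temperature, and luminescence was read.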
DRD3 antagonist: antagonists of human D3 dopamine receptor; P35462; D3R cells, DiscoveRx beta-arrestin luminescence, antagonist mode; active compounds read low; max response, negative = inhibition, %; 360,000 compounds, 2.5% hits; AID 652054; in the data active = max response below about -50%; inconclusive = no clear call, values can overlap the other calls
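Cells expressing the human receptor were seeded at 1500 cells/well, incubated overnight at 37 degrees C in 5% CO2, then exposed to library compounds with dopamine controls for 90 minutes at 37 degrees C before luminescent detection.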
D1 agonist: agonists of human D1 dopamine receptor; activation, % at 2 µM; 360,000 compounds, 1% hits; HEK293 T-REx D1 cells, calcium flux, agonist mode; AID 504660; in the data active = activation above about 30%
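Agonism was scored from calcium flux recorded over 180 s (1 read/s) after pintool compound addition, following a 10-cycle baseline. Cells were inducible force-coupled HEK293 TREx D1, plated overnight at 30 C and loaded with no-wash calcium dye.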
Hits are given with their value; – = inactive; ? = inconclusive; · = no result given.

SMILES	D1 antag	D1 potentiator	D3 ag	DRD3 antagonist	D1 agonist
CCOC(=O)C1CCN(c2ccccc2CN2CCN(c3ccccc3OCC)CC2)CC1	–	–	–	-75.0	–
COc1ccc(NS(=O)(=O)c2ccc(OC)c(NC(=O)CNC(=O)c3ccc(OC)cc3)c2)cc1	–	–	–	–	–
CC1CCCN(CC(O)COc2ccc(Cl)cc2)C1 (centres undefined)	–	–	–	-58	–
CCCn1c(SCC(=O)c2ccc3c(c2)OCCO3)nnc1-c1ccco1	-36	–	–	–	–
Cc1cc(OC(C)C(=O)Nc2ccncc2)ccc1Cl (centres undefined)	–	–	–	–	–
Cc1cc(C(N)=O)c2cc(Br)ccc2n1	–	–	–	–	–
O=C(c1ccccc1)N1CCN(Cc2ccc3c(c2)OCO3)CC1	–	–	–	-78	–
COc1ccc2c(c1)c(N1CCCC1=O)c(C(=O)Nc1ccc(Cl)cc1C)n2C	–	–	–	·	–
Cc1nn(-c2ccc(F)cc2)c2nc(N)c(C#N)c(-c3ccc(O)c(O)c3)c12	-45.9	–	–	–	–
CC(=O)c1cccc(CN2CCCC(C(=O)Nc3ccc(-c4ccco4)cc3)C2)c1 (centres undefined)	-46.4	–	–	–	–
COc1cccc(C(=O)O[C@H]2[C@H](C)NS(=O)(=O)[C@H]3C[C@@H]4C=C[C@]23O4)c1	·	–	–	–	–
CCc1ccc(-c2cc(C)no2)cc1S(=O)(=O)N1CCN(c2ccccc2)CC1	–	–	–	–	–
CCOc1ccc(/C=N/NC(=O)C(O)c2ccccc2)c(O)c1 (centres undefined)	-33	–	–	–	–
O=C(NC(c1ccc2c(c1)OCO2)c1ccccn1)C1CCN(CCOc2ccc(Cl)cc2Cl)CC1 (centres undefined)	·	·	–	-74.8	·
C=CCC(=O)NC1CC(C)(C)Cc2c1cnn2-c1ccc(C)cc1 (centres undefined)	–	–	–	–	–
CN1CCN(c2ccc(NC(=O)c3cccc(OCc4ccccc4)c3)cc2)CC1	-64	–	–	–	–
CCn1c(=O)n(-c2ccc3c(c2)OCO3)c2nc(-c3cc(OC)ccc3OC)nc(C(N)=O)c21	–	–	–	·	–
Cc1cc(C)c(C(=O)CN2C(=O)NC3(CCC(C)CC3)C2=O)cc1C (centres undefined)	–	–	–	–	–
Nn1c(SCC(=O)Nc2ccc3c(c2)OCCO3)nnc1-c1ccccn1	-35.5	–	–	–	–
Cc1cc(SC(C)C(=O)Nc2c(C)n(C)n(-c3ccccc3)c2=O)nc2ccccc12 (centres undefined)	-32	–	–	?	–
Cc1ccsc1/C=C/C1=Cc2c(sc(NC(=O)CSc3n[nH]c(N)n3)c2C#N)C(C)(C)C1	–	97.9	–	–	33.5
Cc1nnc(N2CCC(C(=O)NCCC(C)C)CC2)c2nn(-c3ccc(Cl)cc3)c(C)c12	–	–	–	·	–
O=C(Nc1ccc(C(=O)N2CCCCC2)cc1)c1ccc(Br)cc1	-31	–	–	–	–
CC(NC(=O)CCSCCC(=O)NC(C)c1ccccc1)c1ccccc1 (centres undefined)	-45.1	–	–	–	–
O=C(O)CCCNS(=O)(=O)c1cccs1	-58	–	–	–	–
SMILES	D1 antag	D1 potentiator	D3 ag	DRD3 antagonist	D1 agonist
CC(C)Cc1nc2oc3c(NCC4CCCO4)ncnc3c2c2c1CCC2 (centres undefined)	–	–	58	–	–
COc1ccc(NC(=O)c2ccc(COc3ccccc3Br)o2)cc1OC	-37	–	–	–	–
CC(=O)c1sc(-c2ccc(F)cc2)cc1NS(=O)(=O)c1ccccc1	-41	–	–	–	–
COc1ccc(NS(=O)(=O)c2cc([N+](=O)[O-])ccc2N/N=C\c2c(C)[nH]c3ccccc23)cc1	–	–	–	–	–
Cc1ccc(-n2c(=O)c3sc4ccccc4c3n(CC(=O)NC3CCCC3)c2=O)cc1C	-45	–	–	·	–
CN1CCC(N(C)C(=S)Nc2ccc(F)cc2)CC1	–	–	–	–	–
COCCNC(=O)C(=O)Nc1cc2c3c(c1)CCC(=O)N3CCC2	-31	–	–	–	–
O=C(Nc1ccc2c(c1)OCCO2)C(c1cc2ccccc2o1)N1CCN(c2ccc(F)cc2)CC1 (centres undefined)	·	·	–	–	·
CNc1nc2cc([N+](=O)[O-])c([N+](=O)[O-])cc2nc1NC	–	–	–	–	39.4
Cc1ccc(CCNC(=O)CN2C(=O)COc3ccc(S(=O)(=O)N4CCCCCC4)cc32)cc1	–	–	–	·	–
Cc1cccc(N2CCN(CCCNC(=O)c3nnc(Cc4c(F)cccc4Cl)o3)CC2C)c1 (centres undefined)	–	–	–	·	–
NCc1ccccc1Sc1ccccc1CO	·	·	–	·	·
FC(F)(F)c1cccc(Nc2nc3nonc3nc2Nc2ccc(Cl)cc2)c1	-48	–	–	·	51
CCOC(=O)CSCc1c(C#N)c2ccccc2n1C	–	–	–	-52	–
Cn1nnnc1Sc1ncnc2scc(-c3ccc(N)cc3)c12	–	–	·	·	–
CC(=O)c1c(C)n(-c2ccccc2Br)c2ccc(O)cc12	–	–	–	–	–
CC(C)c1nnc(NC(=O)CCC(=O)N2CCC(Cc3ccccc3)CC2)s1	–	–	–	–	–
CCn1c(=O)c(C(=O)NNC(=O)c2ccccc2Cl)c(O)c2ccccc21	–	–	–	–	66
Cc1ccc(C2(O)CCN(CCCC(=O)c3ccc(F)cc3)CC2)cc1	·	·	–	·	·
CN1CCN(S(=O)(=O)c2ccc(NC(=S)NC(=O)C3CCCC3)cc2)CC1	-45	–	–	–	–
CCc1ccc([C@@H]2CC=C(C(=O)O)[C@H](c3ccc(F)cc3)N2S(=O)(=O)c2ccc(C)cc2)cc1	–	–	–	-52	–
O=C(Nc1ccc(C(=O)N2CCCC2)cc1)c1ccccc1	·	·	–	–	·
Cc1cnc(C(=O)Nc2ccc(C(C)C)cc2)cn1	-31	–	–	–	–
COc1cc(NC(=O)CN2CCN(c3ccccc3F)CC2)c(C)cc1[N+](=O)[O-]	–	–	–	–	–
CCOc1cc(CNCCc2ccc(S(N)(=O)=O)cc2)ccc1OCc1ccc(Cl)cc1	-56	–	–	–	79
SMILES	D1 antag	D1 potentiator	D3 ag	DRD3 antagonist	D1 agonist
COc1ccc(-c2cc(NC(C)=O)c3ncc(-c4ccccc4)n3c2)c(OC)c1	·	·	–	–	·
Cc1ccc(/C=N/N2CCN(c3ccc(Cl)cc3)CC2)o1	-48	–	–	–	–
CC(NCc1ccc(N(C)C)cc1)C1CC2CCC1C2 (centres undefined)	–	–	–	-70.3	–
O=C(C1CCN(S(=O)(=O)c2ccccc2F)CC1)N1CCc2ccccc21	–	–	–	–	–
Cc1ccc2c(c1)c1c3n2CCCN(Cc2ccccc2)C3CCC1 (centres undefined)	–	–	–	–	–
O=C(OCC(=O)N1CCOCC1)c1cc(=O)[nH]c2ccccc12	·	·	–	–	·
COc1cc(S(=O)(=O)n2ccc(C)n2)c(C)cc1C	·	·	–	–	·
Cn1cc(C(=O)NCN2CCCCC2)c2ccccc21	-40	–	–	–	–

Compound activity (PubChem BioAssay)
